Several values for one entry are separate records, joined by “and”; a condition that tells them apart may be missing. Identical values can stand only once. Compounds without any hit were thinned out: in the full panel of roughly 83,000, 20% have a hit.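 For each line, cells grew in 96-well plates with the test compound present at a single concentration for 48 hours.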 Activity calls are given as the source filed them. How the source made its calls: active means growth percent below 10; inactive means the rest.

For the assay, the system named is KM12 colon. Briefly: NCI-60 one-dose screen, 48 h (100 = growth as untreated, 0 = no growth, -100 = all killed). The settings on record: 10 µM unless noted.
Consider `CCCCn1c(=O)c(C(=O)NCc2ccccc2Cl)c(O)c2ccccc21`, for which the growth is 83.8% (inactive).

Consider `O=C(NCCCN1CC1)Nc1cccc2ccccc12`, for which the growth is 103% (inactive) and 102% (inactive).

For `Oc1cc(N2CC2)c(O)cc1N1CC1`, the growth is -52.7% (active).

With `CC12CCC3C4CCC(=O)C=C4CCC3C1CC1CC(=O)OC12` (configuration not stated), the growth was 96% (inactive).

Consider `CCOP(=O)(OCC)C(=O)N(CC)CC`, for which the growth was 98.2% (inactive).

In the case of `C#Cc1cccc(Nc2nc(Cl)nc3cc(NC(=O)CF)ccc23)c1`, the growth is 40.1% (inactive).

For the compound `CC[C@H](C)[C@H](NC(=O)[C@H]1CCCCN1C)C(=O)N(C)[C@H](C(=O)NC12CC(C(=O)N[C@@H](Cc3ccccc3)C[C@H](C)C(=O)OC)(C1)C2)C(C)C`, the growth was 104% (inactive).

Consider `CN1CCC2(CC1)C(C#N)C(=O)NC(=O)C2C#N` (configuration not stated), for which the growth is 126% (inactive).

`CC12CCC3C(CCC4CC(O)CCC43C)C1CCC2=O` (configuration not stated): the growth was 98.9% (inactive).

Consider `C=CC[PH+](c1ccccc1)c1ccccc1.C=CC[PH+](c1ccccc1)c1ccccc1.[Pt+2].[S-]c1nc2ccccc2[nH]1.[S-]c1nc2ccccc2[nH]1`, for which the growth is -63% (active).

`Cc1cc[c-]cc1.Fc1c[c-]c(-c2ccccn2)c(F)c1.[Pt+2].c1ccc([PH+](c2ccccc2)c2ccccn2)cc1`: the growth was 52.4% (inactive).

With `C=C[Se]CC(=O)/C=C/c1ccccc1`, the growth is 26.6% (inactive).

For `CCCCCCCCCCCCCCCCCC1OCC(COC(=O)O[C@@H](C(=O)O[C@H]2C[C@@]3(O)[C@@H](OC(=O)c4ccccc4)[C@@H]4[C@]5(OC(C)=O)CO[C@@H]5C[C@H](O)[C@@]4(C)C(=O)[C@H](OC(C)=O)C(=C2C)C3(C)C)[C@@H](NC(=O)c2ccccc2)c2ccccc2)O1` (some centres not stated), the growth was 14.3% (inactive).

In the case of `CC1(C)C=Cc2c(ccc3c2[N+]([O-])=C2C3=C[C@@]34NC(=O)[C@]5(CCCN5C3=O)C[C@@H]4C2(C)C)O1`, the growth was 47.5% (inactive).

As to `O=C(O)C1C(C(=O)O)C2(Cl)C(Cl)=C(Cl)C1(Cl)C2(Cl)Cl` (configuration not stated), the growth is 100% (inactive) and 105% (inactive).

For the compound `CNC(=O)O/N=C(\SC)C(=O)N(C)C`, the growth was 102% (inactive).

As to `C[C@]12CCc3sc(Nc4ccc(F)cc4F)nc3C1=CC[C@@H]1[C@@H]2CC[C@]2(C)C(=O)CC[C@@H]12`, the growth is 57.1% (inactive).

On to `N#CC(C#N)=C(C#N)C#N`, for which the growth was 108% (inactive).

As to `N#CCC(=O)c1ccccc1`, the growth is 90.8% (inactive).

For `O=C(O)c1ccc(=O)[nH]c1`, the growth was 103% (inactive) and 105% (inactive).

For `CC[C@H](C)[C@H](NC(=O)CN(C)C)C(=O)N(C)[C@H](C[C@@H](OC(C)=O)c1nc(C(=O)NC23C4C5C2C2C3C4C52C(=O)OC)cs1)C(C)C` (some centres not stated), the growth was 13.2% (inactive).

Regarding `CNC(=O)Oc1ccc(Cl)cc1SSc1cc(Cl)ccc1OC(=O)NC`, the growth is 98.5% (inactive).

Regarding `CC(=O)OC1CC2(O)C(CCC3(C)C(c4ccc(=O)oc4)CCC32O)C2(C)CCC(OC3OC(CO)C(O)C(O)C3O)C=C12` (configuration not stated), the growth was -97.8% (active).

`Oc1ccc(O)c(Cl)c1`: the growth was 100% (inactive) and 102% (inactive).

`CC(=O)Nc1nc2c(s1)C1=CC[C@H]3[C@@H]4CC[C@H](OC(C)=O)[C@@]4(C)CC[C@@H]3[C@@]1(C)CC2`: the growth was 50.8% (inactive).

Take `O=C(O)C(F)F`: the growth was 103% (inactive).

Consider `CC[C@H](C)[C@H](NC(=O)C12CC(NC)(C1)C2)C(=O)N(C)[C@H](C[C@@H](OC(C)=O)c1nc(C(=O)N[C@@H](Cc2ccccc2)C[C@H](C)C(=O)OC)cs1)C(C)C`, for which the growth was 6.78% (active).

As to `NC(=O)Oc1cc(OC(N)=O)cc(N(CCCl)CCCl)c1`, the growth was 82.3% (inactive).

Take `CC[PH+](CC)CC.O=COC1OC([S-])C(OC=O)C(OC=O)C1OC=O.[Au+]` (configuration not stated): the growth was -78.9% (active).

As for `CCOC(=O)c1ccccc1C(=O)OCC`, the growth was 104% (inactive).

As to `C[C@@H]1C/C=C\C(=O)O[C@H](/C=C/C#C/C=C/C(C)(C)[C@@H](O)c2cccc(O)c2Br)[C@@H](C)/C=C/[C@H](C)C[C@H](OC(N)=O)C1`, the growth is 40.3% (inactive).

Consider `Cc1c(C)c(N)c(C)c(C)c1N`, for which the growth was 98.4% (inactive).

For the compound `Nc1ccc(P(=O)(O)O)cc1`, the growth is 109% (inactive) and 99.6% (inactive).

As to `OCCN=Cc1c[nH]c2ccccc12`, the growth was 102% (inactive).

As for `S=P(SP(=S)(c1ccccc1)c1ccccc1)(c1ccccc1)c1ccccc1`, the growth was 105% (inactive).

As to `CN1CCc2cc3c(cc2C1O)OCO3` (configuration not stated), the growth is 57.8% (inactive) and 103% (inactive).

Consider `Cc1cc(NC(=O)NCCCOc2ccc(N3C(N)=NC(N)=NC3(C)C)cc2Cl)ccc1S(=O)(=O)F`, for which the growth was 20.9% (inactive).

For the origin of these results see PubChem BioAssay (NCI).
